Values joined by “and” are separate entries in the source; they are usually repeats but may differ in a detail not shown here. Identical values can stand only once. Results filed as inconclusive are left out. Unmarked numbers belong to inactive results. The call rests on the fitted dose curve; in most records, active means well fitted inhibition curve with a large enough effect; inconclusive means small, poorly fitted or top-dose-only effect; inactive means flat fitted curve, though single readings scatter.
system: KB-3-1; test: Cytotoxic Profiling of Annotated Libraries Using Quantitative High-Throughput Screening (AID 1296008); details: Five cell lines viability, CellTiter-Glo ATP luminescence, 48-72 h; max response: hits give low values; further: nearly all actives have a fitted effect of over 60% in size
Description: Cell-based phenotypic screening is a commonly used approach to discover biological pathways, novel drug targets, chemical probes and high-quality hit-to-lead molecules. Many hits identified from high-throughput screening campaign are ruled out through a series of follow-up potency, selectivity/specificity, and cytotoxicity assays. Prioritization of molecules with little or no cytotoxicity for a more in-depth downstream evaluation influence the future direction of projects, so cytotoxicity profiling of the screening libraries at early stage is essential for increasing the likelihood of candidate success. […] For the annotated library, we also examined the primary targets and mechanistic pathways regularly associated with cell death. To our knowledge, this is the first study to use high-throughput screening to profile large libraries for cytotoxicity assessment in both normal and cancer cell lines. In summary, the results generated here constitutes a valuable resource for the scientific community and provides insight on identifying cytotoxic compounds with particular mechanisms of action, and prioritizing compounds with suitable cytotoxicity profile for further evaluation.
A pintool (Kalypsys) was used to transfer 23 nL of compound solution to the 1536-well assay plates. After 48 or 72 hr incubation at 37 degree Celsius, 5% CO2 and 95% humidity, 2.5 uL of CellTiter-Glo (Promega) was dispensed into each well using a dispenser (Aspect Automation, St. Paul, MN) with solenoid valves (Lee Valves, Westbrook CT). Plates were left at room temperature for 10 min before imaging the ATP-coupled luminescence using a ViewLux microplate imager (PerkinElmer, Waltham, MA).
On the % scale 0 is the no-effect control and ±100 the full control effect.

SMILES	max response
CN1CCN(C2=Nc3ccccc3Oc3ccc(Cl)cc32)CC1	6.07%
NC1=NCC2c3ccccc3Cc3ccccc3N12 (stereo not given)	-4.43%
Cc1ccc(Cl)c(Nc2ccccc2C(=O)O)c1Cl	-10.1%
COC(=O)[C@@H](N)Cc1ccc(O)c(O)c1	-3.59%
CC(=O)OC(C)C[N+](C)(C)C (stereo not given)	6%
NC(=Nc1ccccc1)Nc1ccccc1	-0.105%
C=CCc1ccccc1OCC(O)CNC(C)C (stereo not given)	2.54%
CCO/C([O-])=N/c1c[n+](N2CCOCC2)no1	-5.15%
Brc1c(NC2=NCCN2)ccc2nccnc12	-13.6%
CNC1(C)C2CCC(C2)C1(C)C (stereo not given)	0.165%
CN(C)[C@@H]1C(=O)C(C(N)=O)=C(O)[C@@]2(O)C(=O)C3=C(O)c4c(O)ccc(Cl)c4[C@@H](O)[C@H]3C[C@@H]12	-3.68%
CN1C(=O)CC[C@H]1c1cccnc1	0.0726%
CCCN(CCC)CCc1cccc2c1CC(=O)N2	-0.569%
CCCCNc1c(C(=O)OCC)c(C)nc2c1cnn2CC	1.34%
c1ccc2c(c1)CCCC2C1=NCCN1 (stereo not given)	10.6%
Cc1nc2c([nH]1)c(=O)n(C)c(=O)n2Cc1ccco1	16.5%
CN(C)C/C=C(/c1ccc(Br)cc1)c1cccnc1	-12.9%
O=C(O)CCCCCCCC(=O)O	-3.68%
Cc1nnc(SCC2=C(C(=O)O)N3C(=O)[C@@H](NC(=O)Cn4cnnn4)[C@H]3SC2)s1	4.46%
Cc1ccc(=O)n(-c2ccccc2)c1	4.11%

SMILES	max response
C[C@H](CS)C(=O)N1CCC[C@H]1C(=O)O	0.626%
COc1ccc2c(c1OC)C(=O)O[C@@H]2[C@H]1c2c(cc3c(c2OC)OCO3)CCN1C	-12.5%
CN(C)CC/C=C1\c2ccccc2COc2ccccc21	4.58%
CCN(CC)CC(=O)Nc1c(C)cccc1C	-0.324%
O=C(CCNNC(=O)c1ccncc1)NCc1ccccc1	4.64%
CCCCNc1ccc(C(=O)OCCN(C)C)cc1	0.24%
CCCNC(C)C(=O)Nc1ccccc1C (stereo not given)	7.86%
CNCCCN1c2ccccc2CCc2ccccc21	-3.48%
COC(=O)[C@H]1[C@H]2C[C@@H]3c4[nH]c5cc(OC)ccc5c4CCN3C[C@H]2C[C@@H](OC(=O)c2cc(OC)c(OC)c(OC)c2)[C@@H]1OC	21.8% and -5.12%
CCCN(CCC)C(=O)C(CCC(=O)O)NC(=O)c1ccccc1 (stereo not given)	20.1%
CC(C)(Oc1ccc(CCNC(=O)c2ccc(Cl)cc2)cc1)C(=O)O	2.41%
CCN1CCC[C@H]1CNC(=O)c1c(O)c(Cl)cc(Cl)c1OC	-13.7%
CCCCCN(CCCCC)C(=O)C(CCC(=O)O)NC(=O)c1ccc(Cl)c(Cl)c1 (stereo not given)	-8.56%
OCCN1CCN(CCCN2c3ccccc3C=Cc3ccccc32)CC1	-12.9%
COCCOC(=O)C1=C(C)NC(C)=C(C(=O)OC(C)C)C1c1cccc([N+](=O)[O-])c1 (stereo not given)	2.4%
CCc1cccc(N(C)C(N)=Nc2cccc3ccccc23)c1	-7.55%
CC(=O)OCC1=C(C(=O)O)N2C(=O)[C@@H](NC(=O)Cc3cccs3)[C@H]2SC1	1.19%
O=C(O)CN(CCOCCOCCN(CC(=O)O)CC(=O)O)CC(=O)O	5.76%
N[C@@H](COP(=O)(O)O)C(=O)O	-0.563%
O=c1[nH]c(=O)n([C@H]2C[C@H](O)[C@@H](CO)O2)cc1Br	2.61%

From PubChem BioAssay (NCATS)
